Screen size: about 10,000 compounds; about 5,600 (56%) were called active. The set was probably picked from earlier hits. The list is a sample of the results. A number with no mark means an inactive call. No stated cut-off is given here; in the data, active means inhibition above about 40%; inactive means the rest.

The target in this assay is Protein Mdm4 (Homo sapiens) + E3 ubiquitin-protein ligase Mdm2 (Homo sapiens) (UniProt O15151+Q00987). The assay can be described thus: inhibition of human Mdm2/MdmX pairing – luminescence, single concentration, confirmation (AID 489028). Particulars: Mdm2-MdmX binding, luminescent assay; at 8 µM; active compounds read high.
Sequence of Protein Mdm4 (Homo sapiens) + E3 ubiquitin-protein ligase Mdm2 (Homo sapiens) (O15151 whole entry, looked up): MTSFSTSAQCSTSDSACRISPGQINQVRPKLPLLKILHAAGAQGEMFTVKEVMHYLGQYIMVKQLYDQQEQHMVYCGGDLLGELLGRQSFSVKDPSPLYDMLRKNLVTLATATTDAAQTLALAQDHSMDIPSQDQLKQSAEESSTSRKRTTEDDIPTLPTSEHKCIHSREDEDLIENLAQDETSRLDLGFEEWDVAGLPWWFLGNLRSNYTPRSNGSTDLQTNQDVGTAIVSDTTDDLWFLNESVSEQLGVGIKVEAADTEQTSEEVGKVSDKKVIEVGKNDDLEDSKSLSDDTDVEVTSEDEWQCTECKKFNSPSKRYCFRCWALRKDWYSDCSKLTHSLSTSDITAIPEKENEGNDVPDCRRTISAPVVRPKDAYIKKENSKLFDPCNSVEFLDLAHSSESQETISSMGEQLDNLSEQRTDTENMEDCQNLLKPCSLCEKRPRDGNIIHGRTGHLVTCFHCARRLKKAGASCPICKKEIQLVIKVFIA
Sequence of Protein Mdm4 (Homo sapiens) + E3 ubiquitin-protein ligase Mdm2 (Homo sapiens) (Q00987 whole entry, looked up): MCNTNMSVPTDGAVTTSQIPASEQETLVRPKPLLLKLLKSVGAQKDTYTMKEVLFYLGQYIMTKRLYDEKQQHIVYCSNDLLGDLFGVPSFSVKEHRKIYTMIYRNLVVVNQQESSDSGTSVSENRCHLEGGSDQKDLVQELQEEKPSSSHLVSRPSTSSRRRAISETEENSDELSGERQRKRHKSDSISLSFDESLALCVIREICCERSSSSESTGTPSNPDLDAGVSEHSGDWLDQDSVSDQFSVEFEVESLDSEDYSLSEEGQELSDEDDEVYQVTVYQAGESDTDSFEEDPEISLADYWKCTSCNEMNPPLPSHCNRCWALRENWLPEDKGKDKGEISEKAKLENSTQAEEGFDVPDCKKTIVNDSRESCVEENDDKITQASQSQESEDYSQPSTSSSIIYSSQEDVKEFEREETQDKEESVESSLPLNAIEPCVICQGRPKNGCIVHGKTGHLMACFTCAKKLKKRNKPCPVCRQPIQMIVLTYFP
In general, inhibition refers to how much of the control response was suppressed. On to `O=C1NC(=O)N(CCc2ccc(F)cc2)C(=O)/C1=C/C=C/c1ccccc1`, for which the inhibition is 57.2% (active).

Turning to `O=c1c2ccccc2nc(/C=C/c2ccc(F)cc2)n1-c1ccccc1O`, the inhibition was 31%.

Regarding `CCCCCn1c(=O)c(C(=O)NCc2ccccc2)c(O)c2ccccc21`, the inhibition is 5.2%.

As to `CC(Cc1ccccc1)NCCC(c1ccccc1)c1ccccc1` (stereo not drawn), the inhibition is 19.1%.

In the case of `O=C1C2(Cl)C3(Cl)C4(Cl)C(Cl)(Cl)C5(Cl)C3(Cl)C1(Cl)C5(Cl)C24Cl` (stereo not drawn), the inhibition was 49.5% (active).

In the case of `CNCC(O)c1cc(F)c(OCc2ccccc2)c(OCc2ccccc2)c1F` (stereo not drawn), the inhibition was 17.8%.

`CNC(=O)O/N=C(\N)Cc1csc2ccccc12`: the inhibition was 52.6% (active).

As for `CCOc1ccc(-c2cc(C)[n+](CCN(CC)CC)c(-c3ccc(OCC)cc3)c2)cc1`, the inhibition is 84.5% (active).

As for `CC1(C)Cc2c(C#N)c(N3CCNCC3)nc(-c3ccco3)c2CS1`, the inhibition was 24.1%.

On to `Cc1cc2ccccn2c1C(C[N+](=O)[O-])c1c(F)cccc1Cl` (stereo not drawn), for which the inhibition is 99.1% (active).

As to `N#CC1=C(N)Oc2c(c(=O)oc3ccccc23)C1c1ccccc1OC(=O)c1cccs1` (stereo not drawn), the inhibition was 15.1%.

Regarding `CNC(=O)O/N=C(\N)Cc1csc2ccc(Cl)cc12`, the inhibition is 90.3% (active).

As to `O=C(c1cc2nc(-c3ccccc3)cc(-c3ccccc3)n2n1)N1CCC2(CC1)OCCO2`, the inhibition is 16.3%.

For the compound `CCCCCCCCCCCCn1ccc(=N)cc1`, the inhibition is 98.3% (active).

Take `COC(=O)C1=C(c2ccc(F)cc2OCc2ccccc2)C[C@@H]2CC[C@H]1N2C(=O)NCc1ccc(Cl)cc1`: the inhibition is 31.1%.

For the compound `O=Cc1cn(Cc2ccc(F)cc2Cl)c2ccccc12`, the inhibition is 28%.

In the case of `CCCCC(=O)N/N=C/c1c(O)n(CCC2=CCCCC2)c(=O)[nH]c1=O`, the inhibition was 20.9%.

Turning to `COC(=O)C1=C(c2ccc(F)cc2OCc2ccccc2)C[C@@H]2CC[C@H]1N2C(=O)NCc1ccc2[nH]ccc2c1`, the inhibition is 18.9%.

The record behind these values is PubChem BioAssay AID489028 (Sanford-Burnham Center for Chemical Genomics, 2010).
